Results as given in PubChem BioAssay (NCATS).
Inconclusive results are not listed. Entries that show only a call come without a potency. The source made the active and inactive calls. Unless noted, calls follow the shape of the full dose curve.

What was measured:
[1] = target: Cytochrome P450 2D6 (Homo sapiens) (UniProt P10635); experiment: Cytochrome P450 family 2 subfamily D member 6 (CYP2D6) small molecule antagonists: luciferase biochemical (cell-free) qHTS assay (AID 1645840; active = well fitted curve in the direction sought with a large enough effect in the repeat runs; an effect the other way counts as inactive or inconclusive; also: nearly all actives have a fitted effect of over 55% in size)
How it was run: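 P450-Glo CYP2D6 system: proluciferin substrate converted by enzyme to luciferin, read by luminescence proportional to activity. Enzyme-substrate mix with compound 10 min at room temperature, then NADPH regeneration 1 h before detection reagent.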

[2] = target: Cytochrome P450 2C9 (Homo sapiens) (UniProt P11712); experiment: Cytochrome P450 family 2 subfamily C member 9 (CYP2C9) small molecule antagonists: luciferase biochemical (cell-free) qHTS assay (AID 1645842; active = well fitted curve in the direction sought with a large enough effect in the repeat runs; an effect the other way counts as inactive or inconclusive; also: nearly all actives have a fitted effect of over 55% in size)
How it was run: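 P450-Glo CYP2C9 system: proluciferin substrate with enzyme in mix containing 0.4% BSA, 10 min at room temperature, then NADPH regeneration solution added and incubated 1 h at 37C. Detection reagent stopped reaction; luminescence read after 20 min as RLU.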

[3] = Primary qHTS to identify inhibitors of SARS-CoV-2 cell entry (AID 1645846); details: SARS-CoV-2 pseudovirus cell entry assay, luminescence; also: nearly all actives have a fitted effect of over 45% in size; also: potency is read from the fitted curve at half-maximal effect
How it was run: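 HEK293 cells stably expressing human ACE2, pre-treated 1 h with compound, then infected with MLV particles pseudotyped with Wuhan-Hu-1 spike (C-terminal 19-aa truncation). Luciferase luminescence after 48 h at 37 °C, normalised to spike PP and bald PP.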

[4] = Primary qHTS for Huh7 cytotoxicity: counterscreen for inhibitors of MERS-S pseudotyped particle cell entry (AID 1479147); details: outcome: dose series up to 57.1 µM unless noted
[5] = Primary qHTS for inhibitors of MERS-S pseudo-typed particle cell entry (AID 1479149); details: outcome: dose series up to 57.1 µM unless noted; also: nearly all actives have a fitted effect of over 60% in size
[6] = Primary qHTS for Vero E6 cytotoxicity: counterscreen for inhibitors of SARS-S pseudo-typed particle cell entry (AID 1479150); details: outcome: dose series up to 57.1 µM unless noted
[7] = Cytotoxicity counterscreen for inhibitors of SARS-CoV-2 cell entry (AID 1645845); details: outcome: dose series up to 57.1 µM unless noted; also: nearly all actives have a fitted effect of over 50% in size
How it was run: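 After a 15 min room-temperature ATPLite 1step step, luminescence reflected ATP remaining in HEK293-ACE2 cells exposed to compound for 1 h plus 48 h at 37 C, with percent activity set by cell and no-cell controls.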

[8] = activity change, negative = inhibition: at 57.1 µM (top of the series) unless noted, outcome: at 57.1 µM (top of the series) unless noted

Chain of Cytochrome P450 2C9 (Homo sapiens) (P11712 whole entry, looked up): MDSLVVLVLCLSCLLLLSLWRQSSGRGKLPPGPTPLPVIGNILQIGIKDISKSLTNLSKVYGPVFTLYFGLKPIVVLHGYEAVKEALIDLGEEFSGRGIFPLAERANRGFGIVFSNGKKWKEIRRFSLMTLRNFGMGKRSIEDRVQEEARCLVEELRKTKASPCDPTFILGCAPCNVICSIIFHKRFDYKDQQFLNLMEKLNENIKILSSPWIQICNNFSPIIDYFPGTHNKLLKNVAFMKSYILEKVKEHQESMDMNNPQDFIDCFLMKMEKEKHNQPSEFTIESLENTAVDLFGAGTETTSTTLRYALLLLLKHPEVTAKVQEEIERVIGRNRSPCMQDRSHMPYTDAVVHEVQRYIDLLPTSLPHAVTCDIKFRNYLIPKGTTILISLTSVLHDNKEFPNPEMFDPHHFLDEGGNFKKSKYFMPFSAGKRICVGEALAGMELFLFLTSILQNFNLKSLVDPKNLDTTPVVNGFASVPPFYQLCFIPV
Chain of Cytochrome P450 2D6 (Homo sapiens) (P10635 whole entry, looked up): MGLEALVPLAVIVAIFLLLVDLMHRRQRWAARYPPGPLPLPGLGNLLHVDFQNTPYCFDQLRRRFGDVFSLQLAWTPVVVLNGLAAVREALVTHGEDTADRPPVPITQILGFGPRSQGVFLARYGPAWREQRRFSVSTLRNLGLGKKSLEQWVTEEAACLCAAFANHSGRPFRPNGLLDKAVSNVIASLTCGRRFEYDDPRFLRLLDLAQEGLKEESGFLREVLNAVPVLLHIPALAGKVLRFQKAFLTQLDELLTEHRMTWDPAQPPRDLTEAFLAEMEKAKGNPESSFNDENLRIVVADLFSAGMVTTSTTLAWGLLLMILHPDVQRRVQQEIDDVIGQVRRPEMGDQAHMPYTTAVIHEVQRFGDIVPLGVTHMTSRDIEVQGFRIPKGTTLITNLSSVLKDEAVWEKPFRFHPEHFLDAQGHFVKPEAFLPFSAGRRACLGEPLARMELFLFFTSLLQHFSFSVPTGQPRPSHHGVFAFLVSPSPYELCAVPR

NCCS[As](SCCN)c1ccc(Nc2nc(N)nc(N)n2)cc1
Potency [1]: inactive
Potency [2]: inactive

CN(C)C(=O)c1cc2cnc(Nc3ccc(N4CCNCC4)cn3)nc2n1C1CCCC1
activity change, negative = inhibition ([3]; at 27.1 µM (top of the series)): -19.2%
activity change, negative = inhibition ([3]; at 57.1 µM (top of the series)): -45.9%

O=C1CCC(=O)N1CO
Potency [4]: inactive
Potency [5]: inactive
Potency [6]: inactive
Potency [7]: inactive
Potency [3, 8]: inactive

Cc1c(Cl)c(C)[n+]([O-])c(Cl)c1-c1noc(-c2cc(O)c(O)c([N+](=O)[O-])c2)n1
Potency [4]: inactive
Potency [5]: inactive
Potency [6]: inactive
Potency [7]: inactive
Potency [3, 8]: 14.1 µM (active)

O=C(O)[C@H]1OC(O)[C@H](O)[C@@H](O)[C@@H]1O (stereo partly drawn)
Potency [4]: inactive
Potency [5]: inactive
Potency [6]: inactive
Potency [7]: inactive

CN1c2c(nc(N)[nH]c2=O)NC[C@@H]1CNc1ccc(C(=O)N[C@@H](CCC(=O)O)C(=O)O)cc1
outcome [4]: inactive [at 5.34 µM]
outcome [5]: inactive [at 5.34 µM]
outcome [6]: inactive [at 5.34 µM]
outcome [7]: inactive [at 5.25 µM]

CC(C)N(CCCCOCC(=O)NS(C)(=O)=O)c1cnc(-c2ccccc2)c(-c2ccccc2)n1
Potency [4]: inactive
Potency [5]: inactive
Potency [6]: inactive
Potency [7]: inactive

CC(OC(=O)NCC1(CC(=O)O)CCCCC1)OC(=O)C(C)C (stereo not drawn)
Potency [4]: inactive
Potency [5]: inactive
Potency [6]: inactive
Potency [7]: inactive

CCOc1nc2cccc(C(=O)O)c2n1Cc1ccc(-c2ccccc2-c2noc(=O)[nH]2)cc1
Potency [4]: inactive
Potency [5]: inactive
Potency [6]: inactive
Potency [7]: inactive
activity change, negative = inhibition [3, 8]: -24.5%

CCCCCCCCCCCCCCCCCC(=O)OCCO
Potency [4]: inactive
Potency [5]: inactive
Potency [6]: inactive
Potency [7]: inactive
activity change, negative = inhibition [3, 8]: -12.3%

COc1ccc(CNCC(O)COc2ccc3[nH]c(=O)ccc3c2)cc1OC (stereo not drawn)
Potency [4]: inactive
Potency [5]: inactive
Potency [6]: inactive
Potency [7]: inactive

O=C(O)C[C@@H]1CC[C@H](NC(=O)Cc2cccs2)B(O)O1
Potency [4]: inactive
Potency [5]: inactive
Potency [6]: inactive
Potency [7]: inactive

COc1ccc(-c2c(Cl)ncn2-c2ccc(S(N)(=O)=O)cc2)cc1F
Potency [4]: inactive
Potency [5]: inactive
Potency [6]: inactive
Potency [7]: inactive
activity change, negative = inhibition [3, 8]: -27%
